# Screening results as filed in PubChem BioAssay.
# D2 PAM-1: positive allosteric modulators of human D2 dopamine receptor | P14416 | DiscoveRx D2 beta-arrestin cells, luminescence, 90 min; 100% = 57 uM dopamine signal | potentiation, % (concentration not given with the values) | 360,000 compounds, 0.23% hits | AID 624464; in the data active = potentiation above about 50%; inconclusive = mostly about 30% to 49%
# Target sequence (P14416 whole entry, looked up): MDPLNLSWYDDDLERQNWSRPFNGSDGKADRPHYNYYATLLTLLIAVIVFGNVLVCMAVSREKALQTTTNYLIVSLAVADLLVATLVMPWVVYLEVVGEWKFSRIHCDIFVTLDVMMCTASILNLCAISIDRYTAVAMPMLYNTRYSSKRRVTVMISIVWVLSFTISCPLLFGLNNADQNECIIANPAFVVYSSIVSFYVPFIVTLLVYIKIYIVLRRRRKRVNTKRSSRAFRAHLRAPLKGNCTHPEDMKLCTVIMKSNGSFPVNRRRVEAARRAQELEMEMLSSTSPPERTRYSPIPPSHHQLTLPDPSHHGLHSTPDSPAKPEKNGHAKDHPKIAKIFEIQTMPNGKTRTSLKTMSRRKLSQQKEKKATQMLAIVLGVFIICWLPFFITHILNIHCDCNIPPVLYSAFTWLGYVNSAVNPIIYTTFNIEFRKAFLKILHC
#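 PathHunter beta-arrestin assay in DiscoveRx D2 cells. Compounds were added with an EC20 of dopamine (50 nM final) for 90 min at 37 deg C. Luminescence was read 1 h after detection reagent, with 57 uM dopamine as the EC100 control.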
# D2 ag-1: activates the human D2 dopamine receptor | P14416 | HEK293 T-REx D2 cells, calcium flux agonist mode | activation, % at 2 µM | 340,000 compounds, 0.53% hits;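 active = activation over 3 SD above normal in the single-dose calcium agonist read, cut at about 30% in these data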; also: 0% is about no effect
#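 Agonism scored from kinetic calcium signal (1 read/sec, 180 s) following compound pin transfer, after a 10 s baseline. Cells: HEK293 Trex line expressing inducible D2 receptor coupled to calcium, dye-loaded after overnight culture at 30 C.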
# D2 PAM-2: positively modulates the human D2 dopamine receptor allosterically; 340,000 compounds, 0.34% hits; AID 485347; HEK293 T-REx D2, calcium flux, EC20 dopamine potentiation; potentiation, % at 10 µM;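 active = potentiation over 3 SD above the plate norm, cut at about 30% in these data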; also: 0% is about no effect
#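 Tetracycline-induced HEK293 T-REx cells force-coupled to calcium signalling expressed D2; compounds were pin-added after a 10 s baseline, read kinetically 180 s, then an EC20 dopamine challenge followed with a further 180 s calcium read.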
# D2 ag-2: human D2 receptor agonism in beta-arrestin assay; P14416; DiscoveRx PathHunter D2 beta-arrestin, luminescence, 90 min; 100% = 57 uM dopamine signal; activation, % (test concentration not listed); 360,000 compounds, 0.084% hits; AID 624465; in the data active = activation above about 40%; inconclusive = between about 15% and that limit
#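 Agonist mode: compounds alone added to overnight-plated D2 PathHunter cells for 90 min at 37 C, with 57 uM final dopamine (EC100) defining full response. Beta-arrestin recruitment detected by chemiluminescent reagent, read after 1 h at ambient temperature.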
# D2 antag: antagonizes the human D2 dopamine receptor | P14416 | HEK293 TREx D2 cells, calcium flux, dopamine EC80 | inhibition, % at 10 µM | 340,000 compounds, 2% hits | AID 485344; in the data active = inhibition above about 30%; inactive = below that, where a call was filed; also: 0% is about no effect
#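 Antagonism is scored as inhibition of an EC80 dopamine-evoked calcium signal in a force-coupled, tetracycline-inducible HEK293 T-REx D2 line, with compound present 180 s before agonist.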
# Active calls of the source: *; ? = inconclusive; nt = no result shown. Most compounds without a hit are left out; they make up all but 2.4% or so of the library.
SMILES,D2 PAM-1,D2 ag-1,D2 PAM-2,D2 ag-2,D2 antag
O=[N+]([O-])c1ccc(Sc2ccncn2)c([N+](=O)[O-])c1,-16,nt,nt,?,nt
Cc1ccc(C(=O)O/N=C(\N)c2cccc([N+](=O)[O-])c2)cc1,60*,1,0,?,-5
COc1ccc(CCNC(=O)Cn2c(=O)cc(C(F)(F)F)c3c(C)nn(C)c32)cc1OC,nt,nt,-13,nt,nt
OCCN(Cc1ccccc1)CC1CC2C=CC1C2 (stereo not given),5,0,9,-2,37*
Cc1cc(OCC(=O)Nc2cc(-c3nc4ccccc4[nH]3)ccc2C)ccc1Cl,nt,0,14,nt,nt
CCN(Cc1ccccc1)Cc1ccc(OCc2ccccc2)cc1,-68,-2,-8,-4,31*
Cc1ccc2nc(SCC(=O)c3ccc(Cl)cc3)nc(=O)n2c1,-1,-1,13,-5,32*
O=C(c1ccc(N2CCC3(CC2)OCCO3)c([N+](=O)[O-])c1)N1CCOCC1,-5,0,19,-3,31*
OCC1(Cc2cccc(F)c2)CCN(Cc2ccc3cccc(F)c3n2)CC1,-12,0,-19,-3,40*
Cc1ccc(Nc2ncc(C(=O)N3CCN(c4ccc(F)cc4)CC3)c3ccccc23)cc1Cl,nt,1,-3,nt,nt
Brc1cccc(-c2nc(-c3ccncc3)no2)c1,-20,1,8,-1,41*
Cc1nn(C)c(C(=O)NCc2ccc(Cl)cc2)c1Cl,-8,-1,-16,2,44*
CCOC(=O)N1CCC(NC(=O)c2ccc(Cl)cc2)CC1,-13,0,-6,-4,2
CC(=O)NC(CC(=O)NC(C)c1ccc(Cl)cc1Cl)c1ccccc1 (stereo not given),-16,-5,-5,-1,34*
Cc1ccc(N(CC(=O)NCCSc2nc3ccccc3s2)S(=O)(=O)c2ccccc2)c(C)c1,16,1,6,1,55*
O=C(CCCN1CCC(O)(c2ccc(Br)cc2)CC1)c1ccc(F)cc1,-33,1,-20,-4,79*
Cc1ccc(-c2ccc([C@H]3[C@H]4C=CC[C@@H](C)[C@@H]4C(=O)N3Cc3ccccc3)c(F)c2)cc1,-9,1,-4,-6,33*
Cc1ccc(C(=O)NC2CCCCC2)cc1,-11,0,-12,1,62*
O=C(O)CN=C1CC(c2ccccc2)CC(=O)/C1=C(/O)CCCN1C(=O)c2ccccc2C1=O (stereo not given),1,1,31*,-2,-6
CCCC(=O)Nc1ccc(C(=O)COC(=O)c2cc(C)oc2C)cc1,3,1,-2,-1,35*
CCN1CCc2c(sc(NC(=O)CSc3ccccc3)c2-c2nc3ccccc3s2)C1,nt,nt,-23,nt,nt
CC(=O)N1c2ccccc2C(C)CC12CCCCC2 (stereo not given),-22,1,0,-6,12
CCNC(=O)c1c(NC(=O)Cc2coc3cc(C)ccc23)sc2c1CCCC2,nt,-1,nt,nt,nt
Cn1nc(C(F)(F)F)c(C#N)c1N1CCN(c2cccc(C(F)(F)F)c2)CC1,-29,1,-19,-3,43*
O=C1c2cc3ccccc3c(-c3ccccc3)c2C(=O)N1c1ccccn1,-21,6,2,-4,46*
SMILES,D2 PAM-1,D2 ag-1,D2 PAM-2,D2 ag-2,D2 antag
CN1CCN(C2=CC3=CC(=C(C#N)C#N)CCC3CC2)CC1 (stereo not given),6,173*,19,4,49*
CCCCn1nnc(NC(=O)c2ccc(-c3ccccc3[N+](=O)[O-])o2)n1,-7,-2,-27,-4,52*
COC(=O)c1scc(-c2ccc(C)cc2)c1S(=O)(=O)Nc1ccc(OC(F)(F)F)cc1,nt,nt,0,nt,nt
Cc1ccc(C(=O)O/N=C2\CCSc3ccc(C)cc32)cc1,0,0,0,-3,-4
Cc1ccc(C2CC(c3ccc(Br)cc3)=NN2C(=O)CSC2=NN3CCCC(=O)N=C3S2)cc1 (stereo not given),-8,0,33*,-2,-3
COc1cccc(NC(=O)Cn2c(CCC(=O)O)ccc2-c2ccccc2)c1,-6,1,34*,-4,4
COC(=O)c1sccc1NC(=S)N1CCC(C(N)=O)CC1,1,0,2,-4,36*
Cc1cc(OCC(=O)Nc2cnn(CCCC(=O)O)c2)ccc1[N+](=O)[O-],-1,0,15,-4,13
CCOC(=O)c1cc(S(=O)(=O)N2CCN(Cc3ccccc3)CC2)cn1C,0,0,2,-2,-12
CCc1ccc(S(=O)(=O)c2nnn3c2nc(N2CCOCC2)c2ccccc23)cc1,-2,-1,32*,-6,3
CCc1ccc(NC(=O)C2=C(C)C(=O)OC23CCCCC3)cc1,nt,0,-4,nt,nt
CC1=CC(C)(C)Nc2ccc(OC(=O)c3ccco3)cc21,51*,1,1,7,-3
COc1cc(NC(C)=O)c2ncccc2c1NC(C)=O,-4,1,13,-6,37*
CCc1ccccc1NC(=O)C1CCN(S(=O)(=O)c2ccc3[nH]c(=O)ccc3c2)CC1,nt,0,2,nt,nt
Fc1cccc(Cc2noc(CN3CCC(c4ccncc4)CC3)n2)c1,-7,0,0,8,53*
c1ccc(Cn2nnnc2CN2CCN(Cc3ccc4c(c3)OCO4)CC2)cc1,-36,1,-1,0,4
CCOC(=O)/C(=C/C=C1\Sc2ccccc2N1CC)C(C)=O,-2,35*,1,-4,1
COc1cccc(-c2noc(C3CCCN(C(=O)c4ccc(F)cc4F)C3)n2)c1 (stereo not given),0,-1,19,-4,33*
O=C(O)/C(=C\c1cccc(F)c1)c1ccc(S(=O)(=O)N2CCCCC2)s1,10,-1,6,-6,-11
O=c1c2ccc(Cl)cc2[nH]c(=S)n1CCCN1CCOCC1,-18,0,-20,-5,34*
CC1Cc2cc(S(=O)(=O)NCCc3ccc(Cl)cc3)ccc2N1C(=O)C1CCC1 (stereo not given),nt,0,7,nt,nt
Cc1ccc(NC(=O)CS(=O)CC(=O)N(CC(=O)NC2CCCC2)c2cc(C)ccc2C)cc1 (stereo not given),-17,nt,-9,-2,nt
CCCCNc1c2c3c(cccc3n(C)c1=O)C(=O)c1ccccc1-2,-6,93*,-12,0,11
CCOC(=O)c1sc2nc(CSc3ccccc3)nc(N3CCC(C(N)=O)CC3)c2c1C,-2,0,12,2,-7
CC(C)Cc1nnc(NS(=O)(=O)c2ccccc2)s1,-11,nt,nt,-1,nt
COc1ccc(Cl)cc1NC(=O)c1cc(S(=O)(=O)N2CCc3ccccc32)cn1C,nt,4,-2,nt,nt
